Source: PubChem BioAssay
AMA1-RON2 inh = disrupts binding of P. falciparum AMA1 to RON2; AlphaScreen AMA1-biotinylated RON2 peptide binding; AID 720542; 360,000 compounds, 0.2% hits; Potency, µM (doses to about 58.2 µM), inactives show at the top dose activity change, negative = inhibition, usual class: inhibitors;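 further: 0% = vehicle wells and -100% = peptide control; nearly all actives have a fitted effect of over 45% in size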
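AMA1 (3D7) with his tag at 25 nM final met compounds first, then biotinylated RON2 peptide at 25 nM; detection used donor plus acceptor beads, 10 µg/mL apiece, read by AlphaScreen after 30 min at room temperature.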
Pf growth 48h = P. falciparum growth inhibition at 48 hours (one generation); P. falciparum luciferase growth in erythrocytes, 48 h; Potency, µM (top dose mostly 28.7 µM), for inactives: at the highest dose activity change, negative = inhibition, most hits filed as inhibitors; 310,000 compounds, 5.9% hits; AID 504832; further: on the % scale 0 is the no-effect control and ±100 the full control effect
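A one-generation exposure of luciferase-tagged malaria parasites in RPMI 1640/Albumax erythrocyte culture, 37 C and 5% CO2. Inhibition is inferred from decreased luminescence after adding detection reagent.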
SARS PLP yeast = blocks SARS-CoV papain-like protease in a yeast assay; Potency, µM (series often up to 32.9 µM), for the others: top-dose activity, positive = growth rescue, hits mostly activators; 330,000 compounds, 0.19% hits; S. cerevisiae expressing SARS-CoV PLpro, growth rescue; AID 485353; calls by dose curve; further: 0% is about no effect; nearly all actives have a fitted effect of over 55% in size
Pf growth 96h = inhibits malaria parasite growth, 96 h; P. falciparum luciferase reporter growth, 96 h; Potency, µM (series often up to 28.7 µM), without a hit: at the top dose activity change, negative = inhibition, usual class: inhibitors; 320,000 compounds, 6.9% hits; AID 504834; further: on the % scale 0 is the no-effect control and ±100 the full control effect
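Compounds incubated with erythrocytes infected by luciferase-expressing P. falciparum (2% hematocrit, 0.05% parasitemia final) for 96 hours, 37 C in 5% CO2. Growth inhibition scored as decreased luciferase luminescence.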
* = called active by the depositor; ? = inconclusive; / = not tested or not shown; [ ] = remark or other dose. This is a sample that favours compounds with a hit; in the whole collection about 9.4% have one here. Unless noted, the call rests on the fitted dose curve; in most records, active means well fitted curve in the direction sought with a large enough effect; inconclusive means small, poorly fitted or top-dose-only effect, or another doubt; inactive means no such curve, though single readings can be large; an effect the other way counts as inactive or inconclusive. Potency means the concentration at half of the fitted maximal effect.

SMILES | AMA1-RON2 inh | Pf growth 48h | SARS PLP yeast | Pf growth 96h
COc1cc(-c2nn3c(Cc4ccccc4)nnc3s2)cc(OC)c1OC | 57% | 10µM* | 4% | 43%
O=C(Nc1cnn(Cc2ccc(F)cc2)c1)c1cc(-c2ccco2)on1 | 17% | 13% | -5% | ?
CCCCNS(=O)(=O)c1ccc2nc(-c3cccnc3)cc(C(=O)NCCCN(CC)CC)c2c1 | / | 12µM* | 0% | ?
Clc1ccc(Cl)c2sc(N3CCCC3)nc12 | 18% | 11% | 12% | ?
Brc1cccc(/C=N/Nc2nn[nH]n2)c1 | 30% | 49% | 0% | 62%
CCCOC(=O)c1c(N)sc2c1CCC2 | -3% | -3% | -5% | ?
O=C(Cn1c(C(F)(F)F)nc2ccccc21)OCC(=O)c1c[nH]c2ccccc12 | 0% | 12µM* | 6% | 4.1µM*
CC(C)N1C(=O)S/C(=C\c2ccc(-c3ccc(Cl)c(C(=O)O)c3)o2)C1=O | -13% | 116% | 2% | 158%
Cc1ccc(-c2nc3ncccc3o2)cc1NC(=O)c1ccc([N+](=O)[O-])o1 | 8% | 0% | -2% | 84%
CC(C)(C)c1ccc(C(=S)N2CCN(c3ccccc3)CC2)cc1 | ? | 28% | 0% | 36%
O=C(CSc1nccc(=O)[nH]1)N1N=C2/C(=C/c3ccco3)CCCC2C1c1ccco1 (stereo unspecified) | -22% | -19% | 3% | 0%
COc1cc(OC)c(-c2nn3c(-c4ccco4)nnc3s2)cc1OC | -6% | 10µM* | -3% | 8%
C=CCn1c(=N)n(CC(=O)c2ccc(Cl)cc2)c2ccccc21 | 7% | ? | 0% | 0%
CCOC(=O)C1(C)CCCN(C(=O)c2cc(F)cc(F)c2)C1 (stereo unspecified) | 1% | / | / | /
COc1cc(C(=O)Nc2ccc3nc4n(c(=O)c3c2)CCCC4)ccc1Br | 7% | 8.3µM* | -2% | -3%
Cc1cc(C)nc(SCc2nnc(SCC(=O)N3CCOCC3)o2)n1 | 14% | 29% | -1% | 7.4µM*
COc1ccc(-n2c(Cc3cccn3C)nnc2SCC(=O)NCc2ccccc2Cl)cc1 | 0% | 9.3µM* | -2% | 12µM*
CCCC(=O)Nc1nc2ccc3nc(C)sc3c2s1 | -10% | ? | -1% | /
CCOc1ccc2nc(NC(=O)CS(=O)(=O)c3ccccc3)sc2c1 | -4% | 39% | -14% | 5.2µM*
Cc1cc(C)cc(N2CC(C(=O)NC3CCCCC3)CC2=O)c1 (stereo unspecified) | -13% | 14% | 1% | ?
O=C(CN1CCN(CC(=O)Nc2ccccc2Cl)CC1)NCC1(N2CCCCC2)CCCCC1 | 2% | ? | 0% | ?
COC(=O)c1cn(-c2ccccc2)nc1-c1ccccc1 | 18% | / | 0% | -4%
CNC(=O)c1ccsc1NC(=O)c1ccc(S(=O)(=O)N2CCCc3ccccc32)cc1 | -3% | 12µM* | -29% | 9.3µM*
Cc1ccc(S(=O)(=O)N(C)Cc2ccc(C(=O)NN=C3C4CC5CC(C4)CC3C5)cc2)cc1 | 41% | ? | 14% | ?
CC1Sc2ccc(S(=O)(=O)N3CCC(C(=O)N(C)Cc4ccco4)CC3)cc2NC1=O (stereo unspecified) | 1% | 12µM* | 1% | 3%
SMILES | AMA1-RON2 inh | Pf growth 48h | SARS PLP yeast | Pf growth 96h
O=C(CSc1nnc(C2COc3ccccc3O2)o1)Nc1nccs1 (stereo unspecified) | -34% | 1% | 5% | 1.3µM*
CN1CCN(Cc2cc(COCc3ccccc3)c3cccnc3c2O)CC1 | -46% | 2.1µM* | 4% | 2.3µM*
O=C1[C@@H]2Cc3c([nH]c4ccccc34)C(c3ccccc3)N2C(=O)CN1C1CCN(Cc2ccccc2)CC1 (stereo partly specified) | -27% | 9%[0.00184 µM] | -2% | 0.74µM*
COc1ccc(-c2nn(-c3ccccc3)cc2C(=O)Nc2ccc(C(=O)O)cc2)cc1 | 5% | -15% | 4% | ?
COc1cc(/C=C/C(=O)OCC(=O)N2CCCc3ccccc32)ccc1OC(F)F | 6% | -23% | 4% | -3%
COc1ccc(C(=O)Nc2ccc(S(=O)(=O)N3CCCCC3)cc2)cc1OC | -5% | -21% | -8% | 36%
CC(C)NC(=S)NC(c1ccccc1)(c1ccccc1)c1ccccc1 | 26% | 6.6µM* | 2% | 8.3µM*
O=C(Cc1coc2ccc3ccccc3c12)N1CCc2ccccc21 | -15% | -13% | -2% | 8.3µM*
CNC(=O)c1c(NC(=O)c2ccc(S(=O)(=O)N3CCCC3)cc2)sc2c1CCN(C(C)C)C2 | / | 2.6µM* | 8% | ?
CCc1ccccc1NC(=S)N(CCN1CCOCC1)Cc1ccccc1F | -12% | -22% | 1% | 10µM*
Cc1cc(NC(=O)CSCC(=O)Nc2nc3c(C)cccc3s2)no1 | -4% | -5% | -6% | ?
Cc1cc(OCc2cc(C(=O)N(C)CC3CCOCC3)no2)cc(C)c1Cl | 1% | -6% | -2% | ?
COC(=O)c1ccc(CSc2ccc3nnc(-c4ccccn4)n3n2)o1 | -2% | ? | 12% | 10µM*
COC(=O)/C(=C1/Oc2ccc(C(C)(C)C)cc2S1)C(F)(F)F | -2% | 57% | 0% | ?
Cc1ccc(C(=O)CSc2nnc(-c3ccco3)o2)o1 | -1% | 32% | -3% | /
CCC1(c2ccccc2)NC(=O)N(CC(=O)N(C)CC(=O)Nc2cccc(OC)c2)C1=O (stereo unspecified) | 28% | 9% | 4% | -11%
CC(C)C(=O)N1CCN(c2ccc(NC(=O)c3ccc([N+](=O)[O-])o3)cc2Cl)CC1 | 1% | 8% | -2% | ?
Cc1cc(C)c(S(=O)(=O)N2CCCc3ccccc32)c(C)c1 | 22% | 13µM* | -2% | ?
CCN(CC(=O)Nc1ccc(C)c(S(=O)(=O)N2CCOCC2)c1)Cc1ccccc1 | 10% | 12µM* | 1% | ?
CN1C(=O)/C(=C2\SC(N3CCCCCC3)=NC2=O)c2ccccc21 | -9% | / | -11% | 4.1µM*
CCn1c(=O)c2cc(C(=O)NCc3cccs3)sc2c2ccccc21 | 0% | 57% | 0% | 2.3µM*
C=CCn1c(C)cc(C2=NNC(=Nc3ccc(C)cc3)SC2)c1C | 16% | ? | -3% | ?
Cc1ccc2nc3n(c(=O)c2c1)CCCCC3 | 0% | 44% | ? | 69%
CCN(CC1CCCO1)C(=O)c1cc(COc2cc(C)c(Cl)c(C)c2)on1 (stereo unspecified) | 20% | 2% | -9% | 12µM*
O=c1[nH]c(/C(Cl)=C/c2cc(Cl)ccc2O)nc2cc(Cl)ccc12 | 8% | -23% | -18% | 9.3µM*
Cc1cnc(NC(=O)Cc2ccc(S(=O)(=O)N3CCOCC3)s2)s1 | 51% | / | -1% | /
CC1=C(C(=O)OCc2ccccc2)C(c2ccccc2)NC(=O)N1CCCC(=O)O (stereo unspecified) | 31% | ? | 0% | ?
Cn1c(=O)n(C)c2cc(NC(=O)c3ccc(F)cc3)c(Br)cc21 | 15% | ? | -1% | 2.9µM*
CCOc1ccc(NC(=O)CSc2nnc(-c3ccoc3C)n2CC2CCCO2)cc1 (stereo unspecified) | 24% | 9% | 21% | ?
Cc1ccc(NC(=O)c2cccc(N3C(=O)C4C5C=CC(C5)C4C3=O)c2)cc1C (stereo unspecified) | 10% | -21% | 2% | 12µM*
